Assay [1] in a line: NCI Yeast Anticancer Drug Screen. Data for the rad50 strain (AID 155).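 Further: 0% = growth of vehicle-only cultures of the same strain.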 To be noted: S. cerevisiae rad50 strain growth inhibition, active compounds read high. A digest of the protocol: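 Growth of the mutant yeast was measured after compound exposure and referenced to vehicle-treated cultures.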
Assay [2] can be described thus: NCI Yeast Anticancer Drug Screen. Data for the mec2-1 strain (AID 157). To be noted: S. cerevisiae mec2-1 strain, active compounds read high. A digest of the protocol:
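Cells of the genetically defined mec2-1 yeast strain are incubated with test compound. Inhibition of growth is calculated against vehicle-treated controls.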

Assay [3] can be described thus: NCI Yeast Anticancer Drug Screen. Data for the sgs1 mgt1 strain (AID 161).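 Further: 0% = growth of cultures given vehicle only.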 The settings on record: S. cerevisiae sgs1 mgt1 strain, active compounds read high. A digest of the protocol: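 Inhibition of yeast growth, normalised to vehicle-treated controls, is reported for a strain bearing genetic alterations in DNA damage repair.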
Assay [4] in a line: NCI Yeast Anticancer Drug Screen. Data for the cln2 rad14 strain (AID 165).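 Further: 0% = growth equal to vehicle treated cultures.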 The settings on record: S. cerevisiae cln2 rad14 strain, active compounds read high. A digest of the protocol:
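The screen exposed genetically defined yeast (cln2 rad14) to test compounds and scored growth inhibition relative to vehicle-treated controls.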

A short description of assay [5]: NCI Yeast Anticancer Drug Screen. Data for the bub3 strain (AID 167). The settings on record: S. cerevisiae bub3 mutant strain, active compounds read high. The procedure, abridged:
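Whole-cell yeast assay. The mutant strain was incubated with compounds, and growth inhibition was determined by comparison with vehicle-treated cells.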

Assay [6] can be described thus: NCI Yeast Anticancer Drug Screen. Data for the mlh1 rad18 strain (AID 175). The settings on record: S. cerevisiae mlh1 rad18 strain growth inhibition, active compounds read high. The procedure, abridged:
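Compound-treated yeast growth, normalised to vehicle controls. Strain bears defined DNA repair mutations.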

Where [7] appears, read: at 5.0 µM (retest, dose inferred, filed as 0.5).
[8] abbreviates: at 50.0 µM (retest, dose inferred, filed as 5.0).

Here are results for 4 compounds from PubChem BioAssay (NCI).

Compounds without any hit were thinned out: in the full panel of roughly 79,000, 15% have a hit. Unmarked numbers belong to inactive results. Active and inactive are the calls of the source. No stated cut-off is given here; in the data, active means growth inhibition above about 70%; inactive means the rest.

Consider `Cc1nc2ccc(NCCN(C)C)c3c(=O)c4cc(O)ccc4n1c23`, for which the growth inhibition is 25% in assay [1] (setting [7]); 63% in assay [1] (setting [8]); -20.4% in assay [1] (at 50.0 µM); -3% in assay [2] (setting [7]); 12% in assay [2] (setting [8]); 20.4% in assay [2] (at 50.0 µM). In addition, the growth inhibition is -4% in assay [3] (setting [7]); 16% in assay [3] (setting [8]); -4.45% in assay [3] (at 50.0 µM); 3% in assay [4] (setting [7]); 16% in assay [4] (setting [8]); 11.2% in assay [4] (at 50.0 µM). The growth inhibition in assay [5] (setting [7]) is 13%; in assay [5] (setting [8]), 13%; in assay [5] (at 50.0 µM), 1.4%; in assay [6] (setting [7]) it was -3%; in assay [6] (setting [8]) it was 20%; in assay [6] (at 50.0 µM), 61.4%.

As for `O=C1C(Cl)=C(Cl)C(=O)C2=C1CC(Cl)C(Cl)C2` (configuration not stated), the growth inhibition in assay [1] (setting [7]) was 87% (active); in assay [1] (setting [8]) it was 98% (active); in assay [1] (at 50.0 µM), 99.3% (active); in assay [2] (setting [7]), 90% (active); in assay [2] (setting [8]), 99% (active); in assay [2] (at 50.0 µM), 99.3% (active). Also, the growth inhibition is 91% (active) in assay [3] (setting [7]); 97% (active) in assay [3] (setting [8]); 99.5% (active) in assay [3] (at 50.0 µM); 37% in assay [4] (setting [7]); 99% (active) in assay [4] (setting [8]); 99% (active) in assay [4] (at 50.0 µM). In addition, the growth inhibition in assay [5] (setting [7]) is 96% (active); in assay [5] (setting [8]), 98% (active); in assay [5] (at 50.0 µM), 99.3% (active); in assay [6] (setting [7]), 95% (active); in assay [6] (setting [8]) it was 99% (active); in assay [6] (at 50.0 µM) it was 99.2% (active).

On to `O=C1c2cc(Br)cc(Br)c2NCCC1(Br)Br`, for which the growth inhibition was 99% (active) in assay [1] (setting [7]); 98% (active) in assay [1] (setting [8]); 97.7% (active) in assay [1] (at 50.0 µM); 98% (active) in assay [2] (setting [7]); 100% (active) in assay [2] (setting [8]); 99.1% (active) in assay [2] (at 50.0 µM). Besides, the growth inhibition in assay [3] (setting [7]) is 100% (active); in assay [3] (setting [8]), 99% (active); in assay [3] (at 50.0 µM), 97.8% (active); in assay [4] (setting [7]), 99% (active); in assay [4] (setting [8]), 98% (active); in assay [4] (at 50.0 µM), 98% (active). The growth inhibition in assay [5] (setting [7]) is 99% (active); in assay [5] (setting [8]) it was 98% (active); in assay [5] (at 50.0 µM) it was 97.5% (active); in assay [6] (setting [7]), 100% (active); in assay [6] (setting [8]), 98% (active); in assay [6] (at 50.0 µM), 98.5% (active).

In the case of `CCN(CC)CC(O)CNc1cc(C)nc(/N=C(\N)Nc2ccc(Cl)c(Cl)c2)n1` (configuration not stated), the growth inhibition in assay [1] (setting [7]) was 0%; in assay [1] (setting [8]), 64%; in assay [1] (at 50.0 µM), 88.8% (active); in assay [2] (setting [7]), -21%; in assay [2] (setting [8]) it was 34%; in assay [2] (at 50.0 µM) it was 57.3%. In addition, the growth inhibition in assay [3] (setting [7]) was -11%; in assay [3] (setting [8]), 54%; in assay [3] (at 50.0 µM) it was 87% (active); in assay [4] (setting [7]) it was -3%; in assay [4] (setting [8]), 19%; in assay [4] (at 50.0 µM) it was 31.7%. For the same compound, the growth inhibition in assay [5] (setting [7]) is -2%; in assay [5] (setting [8]), 30%; in assay [5] (at 50.0 µM) it was 34.2%; in assay [6] (setting [7]), 12%; in assay [6] (setting [8]) it was 86% (active); in assay [6] (at 50.0 µM), 81.2% (active).
